This is a sample that favours compounds with a hit; in the whole collection about 4.2% have one here.
tim23-1 inh: growth inhibitors of tim23-1 mutant yeast, primary screen, luminescence, uHTS; S. cerevisiae tim23-1 growth, BacTiter-Glo luminescence, 24 h; inhibition, % at 20 µM; hit rate 1.3% among 330,000; AID 463212, 2010;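 active means growth inhibition of the mutant yeast at or above 50%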;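 further: temperature-sensitive mutant grown at 25 °C; plate controls were DMSO-treated mutant yeast for no effect and medium wells lacking yeast for full effect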
V-ATPase pHluor: regulators of yeast V-ATPase proton pumping, primary screen, pHLuorin cytosolic pH fluorescence. S. cerevisiae. response, % at 10 µM. hit rate 0.37% among 350,000; in the data active means response mostly above about 7.3%, no sharp cut-off; inactive means mostly below about 5.4%; further: actives read high
NALP1 inh: NALP1 inflammasome inhibitors in reconstituted yeast, colorimetric, S. cerevisiae, triplicate retest; hit rate 0.61% among 280,000; inhibition, % at 10 µM; AID 2071, 2009; S. cerevisiae NALP1/ASC/caspase-1 growth, X-gal OD620, 72 h; in the data active means inhibition mostly above about 24%, no sharp cut-off; inactive means mostly below about 32%
NALP3 yeast inh: NALP3 inflammasome inhibitors in reconstituted yeast, primary screen, luminescence, uHTS. Yeast reconstituted NLRP3/ASC/caspase-1, beta-gal luminescence, 24 h. inhibition, % at 10 µM. hit rate 0.39% among 330,000. AID 2825, 2010;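 active means inhibition of 50% or more; inactive means inhibition below 50%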;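 further: plate controls were induced DMSO wells for no effect and uninduced yeast grown without galactose for full effect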
tim10-1 inh: growth inhibitors of tim10-1 mutant yeast, primary screen, luminescence, uHTS; S. cerevisiae tim10-1 ts strain growth, BacTiter-Glo, 24 h; inhibition, % at 20 µM; hit rate 2.2% among 330,000; AID 463190, 2010;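 active means inhibition of at least 40%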;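 further: mutant grown at 25 °C; 0% = DMSO wells with yeast and 100% = wells holding no yeast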
TIM10 inh: growth inhibitors of isogenic TIM10 control yeast, primary screen, counter-screen for tim10-1 yeast inhibitor project, luminescence, uHTS | S. cerevisiae TIM10 strain growth, BacTiter-Glo luminescence, 24 h | hit rate 1.4% among 330,000 | inhibition, % at 10 µM;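 active means inhibition of 40% or more at the single tested concentration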;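 further: wild-type TIM10 isogenic control strain grown at permissive 25 °C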
tim10 confirm: growth inhibitors of wild-type TIM10 yeast, confirmation, counter-screen for tim10-1 synthetic lethality project, single concentration, luminescence, S. cerevisiae. shares compounds with TIM10 inh. inhibition, % at 10 µM. S. cerevisiae tim10 strain growth, BacTiter-Glo luminescence, 24 h. hit rate 63% among 4,600;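 active means inhibition of yeast growth at or above a set limit in either of two replicates at 10 µM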;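 further: this counterscreen used the strain with wild-type TIM10; 0% = yeast with DMSO and 100% = medium wells lacking yeast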
tim23-1 conf: tim23-1 mutant yeast growth inhibitors, confirmation, luminescence, single concentration; hit rate 83% among 4,400; inhibition, % at 20 µM; S. cerevisiae tim23-1 growth, BacTiter-Glo luminescence, 24 h; shares compounds with tim23-1 inh;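 active means inhibition above about 39% in either of two replicate wells at 20 µM, limit read from the data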;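 further: temperature-sensitive tim23-1 mutant grown at 25 °C; 0% = DMSO wells with yeast and 100% = medium wells without yeast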
Numbers without * were called inactive; nt = not tested or not shown.

SMILES | tim23-1 inh | V-ATPase pHluor | NALP1 inh | NALP3 yeast inh | tim10-1 inh | TIM10 inh | tim10 confirm | tim23-1 conf
Cn1c(CSc2nc3ccccc3s2)nc2ccccc21 | 58.5* | 0.6 | 38.6 | 36.0 | 37.9 | 46.0* | 42.6* | 64.9*
CCNC(=O)N(C)C[C@H]1N[C@@](C)(C(=O)OC)[C@H]2C(=O)N(C)C(=O)[C@@H]12 | -1.5 | 2.1 | nt | -20.0 | -8.5 | -0.5 | nt | nt
O=[N+]([O-])c1ccc(Cl)cc1NCC1CCCO1 (stereo not drawn) | 6.0 | 0.6 | 6.4 | -0.4 | 0.8 | -23.6 | nt | nt
O=C(c1ccccc1)c1c[nH]c2ccccc12 | nt | 0.8 | 12.6 | nt | nt | nt | nt | nt
O=c1c2c3c(sc2ncn1/N=C/c1ccc(Br)o1)CCCC3 | 51.4* | -3.1 | -3.1 | 8.6 | 37.0 | 43.6* | 46.4* | 54.0*
N/C(CC1CC1(Cl)Cl)=N\OC(=O)c1ccccc1 (stereo not drawn) | 79.5* | 3.4 | -6.2 | 4.4 | 35.1 | 52.0* | 66.3* | 73.2*
COc1cc([N+](=O)[O-])cc2sc(NC(=O)c3c(F)cccc3F)nc12 | 51.7* | 3.0 | 0.0 | -6.3 | 37.1 | 47.0* | 43.6* | 50.7*
Oc1ccc(Cl)cc1-c1cc(-c2ccco2)[nH]n1 | 71.8* | -5.7 | 18.8 | 9.9 | 37.6 | 49.1* | 38.1* | 14.8
Cc1ccc(S(=O)(=O)Nc2ccc3c(c2)C(=O)NC3=O)cc1[N+](=O)[O-] | -11.2 | 0.8 | 16.4 | 22.8 | -9.0 | -9.2 | nt | nt
O=C1CCC([N+](=O)[O-])C(c2cc(Br)ccc2F)N1 (stereo not drawn) | 0.1 | 3.1 | 15.2 | 15.4 | -16.0 | -6.1 | nt | nt
CC1=C/C(=C(/c2ccc(O)c(C)c2)c2ccccc2S(=O)(=O)O)C=CC1=O | 7.8 | 1.3 | nt | 26.0 | 10.8 | 13.0 | nt | nt
Clc1nc(-c2ccccn2)nc2scc(-c3ccccc3)c12 | 51.9* | 9.8 | nt | 30.9 | 17.7 | 49.6* | -7.2 | 58.1*
CCCN(CC(=O)Nc1ccccc1C)C(=O)c1ccc(NC2CC2)c([N+](=O)[O-])c1 | 12.0 | -2.6 | nt | 6.5 | 10.0 | 7.0 | nt | nt
Cc1ccc2nc(-c3ccc4c(c3)OCCO4)cn2c1 | 51.2* | 2.5 | -1.0 | 38.8 | 34.4 | 74.3* | 75.6* | 52.1*
Cc1cc(S(=O)(=O)c2ccc([N+](=O)[O-])cn2)ccc1Br | 86.3* | 8.7* | nt | -0.6 | 22.0 | 44.4* | 60.5* | 80.6*
O=c1c2c([nH]c3ccccc13)CCCC2 | 10.0 | -3.2 | 0.7 | 19.6 | 2.9 | 10.6 | nt | nt
Cc1ccc(C)c(C(=O)Nc2cc(C)nn2-c2nc(C)cc(C)n2)c1 | 53.8* | -0.1 | 16.6 | 11.5 | 8.9 | 43.2* | 42.8* | 48.3*
CC(C)Oc1ccccc1C1NC(=O)CCC1[N+](=O)[O-] (stereo not drawn) | 10.3 | -2.1 | 31.0 | -1.4 | 16.0 | -5.5 | nt | nt
CCC(C)Nc1ccc(NC(C)CC)cc1 (stereo not drawn) | 80.5* | 8.3 | nt | 4.7 | 38.1 | 61.0* | 68.7* | 82.1*
CCN1C(=O)[C@H]2[C@@H](c3ccc(-c4ccc(C(C)=O)cc4)cc3)N3CCC[C@@]3(C(=O)OC)[C@H]2C1=O | 35.5 | 6.3 | nt | 5.2 | 33.3 | 25.6 | nt | nt
COC(=O)Cc1ccc(NC(=S)NCCSc2ccc(Cl)cc2)cc1 | 50.1* | 3.5 | 13.7 | 38.0 | 35.0 | 44.1* | 42.4* | 42.8*
COc1ccc(C/C(N)=N/OC(=O)CCc2ccccc2)cc1 | 72.4* | 2.4 | 18.5 | 17.9 | 23.4 | 70.9* | 82.8* | 78.0*
CC(Oc1cc2oc(=O)c3c(c2cc1Cl)CCC3)C(=O)NCCCn1ccnc1 (stereo not drawn) | 3.3 | 0.9 | 0.9 | -5.2 | 9.3 | 12.9 | nt | nt
CCOP(=O)(OCC)C(NC(=O)c1cccs1)c1ccccc1 (stereo not drawn) | 7.7 | -2.0 | -5.0 | -1.0 | 12.7 | -6.9 | nt | nt
N#CC1(c2nc3ccccc3[nH]2)CC1c1ccc2c(c1)OCO2 (stereo not drawn) | 56.2* | nt | -0.2 | 14.8 | 33.5 | 55.8* | 31.9* | 71.9*
SMILES | tim23-1 inh | V-ATPase pHluor | NALP1 inh | NALP3 yeast inh | tim10-1 inh | TIM10 inh | tim10 confirm | tim23-1 conf
O=S(=O)(c1ccc(SCCOc2ccc(Cl)cc2)nc1)N1CCCC1 | 42.2 | -3.8 | nt | -13.8 | 23.1 | 14.5 | nt | nt
O=C(CSc1ccc(-c2ccccc2)nn1)Nc1ccc2c(c1)OCCO2 | 54.9* | -2.0 | 33.7 | 24.4 | 36.2 | 55.5* | 58.5* | 79.2*
O=C(Nc1nccs1)c1cc2c(s1)CCCCC2 | 57.9* | -2.5 | 10.2 | -21.8 | 37.1 | 45.6* | 59.0* | 65.0*
C=CCSC(=C(C#N)C#N)c1cc2c([nH]1)CCCC2 | 52.5* | 6.0 | 12.7 | 34.0 | 28.6 | 40.8* | 23.1 | 62.5*
C=CCn1c(N/N=C/c2ccc(O)cc2)nc2ccccc2c1=O | 43.2 | 2.9 | 23.1 | -10.4 | 38.3 | 44.9* | 32.2* | nt
CCN1CCN(C(=O)C(Cc2ccccc2)NC(=O)c2ccc(Cl)c(S(=O)(=O)N(C)C)c2)CC1 (stereo not drawn) | 8.5 | 1.1 | nt | -8.4 | 2.8 | -0.4 | nt | nt
Cc1ccc(F)cc1NC(=O)N1c2ccccc2NC(=O)CC1C (stereo not drawn) | 15.6 | -0.1 | -14.0 | -1.2 | 5.6 | 9.0 | nt | nt
C(=N\NC1=NCCN1)/c1ccncc1 | 5.7 | 0.6 | -1.8 | 32.3 | -0.9 | -15.2 | nt | nt
c1ccc2c(N3CCCCC3)nc(N3CCCC3)nc2c1 | 0.7 | -1.6 | 2.8 | 5.6 | 3.5 | -11.9 | nt | nt
c1ccc(N/N=C(\Cc2nc3ccccc3[nH]2)c2ccccc2)cc1 | 58.2* | 2.0 | 14.2 | 25.4 | 39.9 | 48.4* | -1.0 | 60.0*
COc1ccc2c(c1)[C@@H]1[C@H](CO2)[C@H](c2ccccc2)[C@]2(C)C(=O)Nc3ccc(C)cc3C(=O)N12 | 58.4* | -0.5 | nt | 4.9 | 34.7 | 42.2* | 35.2* | 57.0*
CCNc1nc(N)nc(-c2cc(Cl)ccc2O)n1 | 55.9* | 6.2 | 34.2 | 21.1 | 34.1 | 50.5* | -9.1 | 37.2
COc1ccc(S(=O)(=O)N2CCOCC2)cc1NC(=O)C1CCN(S(=O)(=O)c2ccc(Cl)cc2)CC1 | nt | 0.5 | nt | nt | nt | nt | nt | nt
Cc1cccc2cc(/C=C/C(=O)c3ccco3)c(Cl)nc12 | 50.2* | 0.4 | nt | 29.5 | 30.0 | 43.3* | 9.6 | 52.3*
Cc1cccc(C)c1NC(=O)/C(C#N)=C/c1ccsc1 | 62.3* | -3.2 | 35.2 | 24.6 | 39.2 | 44.1* | 37.4* | 57.1*
c1ccc(-n2cnc3cc(NCc4ccco4)ccc32)cc1 | 53.8* | 2.6 | 19.8 | 41.3 | 25.0 | 53.1* | 39.3* | 68.0*
O=C(c1cccs1)N1CCN(c2nnc(-c3ccccc3)c3ccccc23)CC1 | 51.4* | 2.3 | -1.9 | -0.3 | 27.4 | 42.5* | -1.6 | 26.3
CC(C)NC(=S)N/N=C/c1cc(Br)ccc1O | 55.1* | -2.7 | 37.1 | 6.0 | 39.1 | 55.5* | -9.7 | -5.6
O=C(NCC1CCN(Cc2ccccc2F)CC1)Nc1cccc(Br)c1 | -5.7 | -1.4 | 4.3 | 1.0 | 22.5 | 4.1 | nt | nt

Screens: PubChem BioAssay, several laboratories
